Rows were chosen to be rich in hits. Some 2.2% of all compounds tested hit in one or more screens of this group.
FUS suppressor: rescues growth of FUS-expressing yeast; S. cerevisiae FUS-expressing, growth rescue, OD600, 24 h; Potency, µM (top dose mostly 76.6 µM), actives largely listed as activators; 0.24% of 390,000 active; AID 1347120;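 also: plate controls were DMSO vehicle for no effect and reference control for full effect; nearly all actives have a fitted effect of over 55% in size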
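FUS-expressing yeast, raffinose-pregrown, induced in 2% galactose minimal medium at OD 0.005; compounds in a dilution series, 24hr at 30C. Growth restoration read as absorbance at 600 nm. CP55940 positive control, DMSO negative.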
TDP-43 yeast inh: rescues yeast growth from TDP-43 toxicity. TDP-43 expressing yeast growth rescue, BacTiter-Glo, 24 h. Potency, µM (doses to about 46.1 µM), inactives show at the top dose growth rescue (activation), usual class: activators. 1.8% of 410,000 active. AID 652104; also: % of control where 0% means no effect; nearly all actives have a fitted effect of over 50% in size
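Luminescence from BacTiter-Glo reports growth of TDP-43-expressing yeast after 24 hr at 30 deg C with compound. Cells were raffinose-pregrown to mid-log, then seeded in galactose medium at OD600=0.02.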
ERG Ets-DNA blk: blocks human ERG Ets domain binding to DNA; P11308; fluorescence polarization, His-ERG Ets domain / labelled DNA; Potency, µM (series often up to 76.9 µM), for the others: at the highest dose FP activity, negative = inhibition, hits mostly inhibitors; 0.028% of 370,000 active; AID 624246; active = well fitted inhibition curve with a large enough effect in the polarisation, with a control signal flat; inconclusive = small, poorly fitted or top-dose-only effect, or effect the other way, or a change in a side signal; inactive = no such curve, though single readings can be large or run the other way; the % refers to the polarisation;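 also: polarization taken with two DNA probes labelled with fluorescein and Texas red; % of control where 0% means no effect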
Target sequence (P11308 whole entry, looked up, the tested form may be a part): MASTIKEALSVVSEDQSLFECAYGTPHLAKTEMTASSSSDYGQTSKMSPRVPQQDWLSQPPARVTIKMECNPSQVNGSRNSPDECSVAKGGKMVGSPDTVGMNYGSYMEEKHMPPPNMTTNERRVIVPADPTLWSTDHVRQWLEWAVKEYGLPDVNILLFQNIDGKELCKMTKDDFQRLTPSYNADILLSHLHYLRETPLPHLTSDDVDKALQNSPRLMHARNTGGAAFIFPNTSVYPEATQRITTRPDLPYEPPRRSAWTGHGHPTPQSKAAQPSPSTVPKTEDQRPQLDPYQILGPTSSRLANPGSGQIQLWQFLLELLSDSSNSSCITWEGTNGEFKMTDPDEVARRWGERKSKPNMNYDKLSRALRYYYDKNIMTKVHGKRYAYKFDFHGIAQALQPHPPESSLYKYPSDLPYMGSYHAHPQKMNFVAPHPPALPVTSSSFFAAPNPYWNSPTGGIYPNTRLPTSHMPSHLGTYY
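His-tagged ERG Ets domain (1 uM in the protein solution; 300mM KCl, 50mM Tris-HCl, 1mM EDTA, 1mM DTT, pH 7.5) received compound, then a probe mix of 5 nM fluorescein-DNA and 100nM Texas-615-DNA. Fluorescence polarization was read for both dyes.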
Abeta yeast res: restores growth of yeast expressing A-beta42 peptide. Potency, µM (top dose mostly 46.1 µM), actives largely listed as activators. 0.063% of 410,000 active. AID 1347071. yeast expressing A-beta42, growth rescue, OD600, 48 h; response scale: 0% DMSO, 100% iron-clioquinol control; also: nearly all actives have a fitted effect of over 55% in size
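Growth rescue measured by 600 nm absorbance after 48 h yeast culture at 30 C with compound. Values normalized between DMSO and an equimolar ferric chloride plus clioquinol control.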
Mito fusion yeast: mitochondrial division inhibition or fusion activation; S. cerevisiae fusion-defective mutant growth rescue, CellTiterGlo 48 h; Potency, µM (doses to about 46.1 µM), for the others: at the top dose growth rescue (activation), most hits filed as activators; 0.23% of 320,000 active; also: % of control where 0% means no effect; nearly all actives have a fitted effect of over 45% in size
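Luminescent cell viability in 1536-well qHTS format served as the measure of rescued growth in ts fusion-mutant S. cerevisiae cultured on non-fermentable YPEG for 48 hours at 37C.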
aSyn yeast inh: inhibitors of alpha-synuclein toxicity in yeast. Yeast expressing alpha-synuclein, growth rescue, BacTiter-Glo, 24 h. Potency, µM (titrated, usually from 46.1 µM), for the others: top-dose growth rescue (activation), most hits filed as activators. 0.14% of 370,000 active. AID 652106; also: % of control where 0% means no effect; nearly all actives have a fitted effect of over 65% in size
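Readout is rescue of growth in alpha-synuclein-expressing yeast, so inhibitors of toxicity appear as activators. Growth after 24 hr at 30 deg C in galactose medium is quantified by luminescence.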
The depositor's hits bear a star. Unless noted, calls follow the shape of the dose curve; as a rule, active = well fitted curve in the direction sought with a large enough effect; inconclusive = small, poorly fitted or top-dose-only effect, or another doubt; inactive = no such curve, though single readings can be large; an effect the other way counts as inactive or inconclusive. Potency is read from the fitted curve at half-maximal effect.

For Cc1ccc(SCC(=O)c2cc(C)c(O)c(C)c2)cc1 the results were FUS suppressor inactive, TDP-43 yeast inh 17.8µM*, ERG Ets-DNA blk -6.5%, Abeta yeast res inactive, Mito fusion yeast 15.9% and aSyn yeast inh -1.3%.
For Cc1cc2cc3c(cc2nc1SCC(=O)N1CCCC1)OCCO3 the results were FUS suppressor inactive, TDP-43 yeast inh 17.8µM*, ERG Ets-DNA blk -8.7%, Abeta yeast res inactive, Mito fusion yeast -0.3% and aSyn yeast inh 3.4%.
Cc1c(C(=O)NCc2ccc3c(c2)OCO3)oc2ccccc12 was read as FUS suppressor inactive, TDP-43 yeast inh 15.8µM*, ERG Ets-DNA blk -2.4%, Abeta yeast res inactive, Mito fusion yeast inconclusive and aSyn yeast inh 4.5%.
Screening COc1cc(-c2cc(OC)c3c(C)oc(C)c3c(=O)c2)ccc1OC(=O)c1ccccc1C returned FUS suppressor inconclusive, TDP-43 yeast inh 20µM*, ERG Ets-DNA blk 14.7% and Abeta yeast res inactive.
Screening CCOc1ccc(N2CC(C)Cn3c2nc2c3c(=O)n(CC(=O)O)c(=O)n2C)cc1 (centres undefined) returned FUS suppressor inactive, TDP-43 yeast inh 3.8%, ERG Ets-DNA blk 2.6% and Abeta yeast res inactive.
`COc1ccc(C(O)c2nc(-c3cc4ccccc4o3)cs2)cc1` (centres undefined) gave FUS suppressor inactive, TDP-43 yeast inh 23.9%, Abeta yeast res inactive and aSyn yeast inh inconclusive.
`N#Cc1cn(Cc2cccc(Cl)c2)c2ccccc12` gave TDP-43 yeast inh 15.8µM*, ERG Ets-DNA blk -13.3%, Abeta yeast res inactive, Mito fusion yeast inconclusive and aSyn yeast inh 4.9%.
COc1cccc(CNC(=O)COCc2cc(-c3ccc4c(c3)OCO4)on2)c1 was read as FUS suppressor inactive, TDP-43 yeast inh 35.5µM*, ERG Ets-DNA blk -4.5% and Abeta yeast res inactive.
`N#Cc1c(-c2ccc([N+](=O)[O-])cc2)nc2n(c1=O)CCS2` gave FUS suppressor inactive, TDP-43 yeast inh 4.4%, ERG Ets-DNA blk -8.4%, Abeta yeast res inactive, Mito fusion yeast inconclusive and aSyn yeast inh -3.3%.
O=C(O)c1ccccc1-n1c2ccccc2c2ccccc21 was read as FUS suppressor inactive, TDP-43 yeast inh 20µM*, ERG Ets-DNA blk -9.8%, Abeta yeast res inactive, Mito fusion yeast 17.8% and aSyn yeast inh inconclusive.
`COc1ccccc1CC(=O)Nc1ccc2nc(Nc3cccc(C(F)(F)F)c3)cc(C)c2c1` gave FUS suppressor inconclusive, TDP-43 yeast inh 12.6µM*, ERG Ets-DNA blk 5.1% and Abeta yeast res inactive.
`Cc1cccc(N2CCN(C(=O)c3ccc4c(c3)c(C)c(C)n4C)CC2C)c1` (centres undefined) gave FUS suppressor inconclusive, TDP-43 yeast inh 15.8µM*, ERG Ets-DNA blk 12.3%, Abeta yeast res inactive, Mito fusion yeast -6.3% and aSyn yeast inh 1.2%.
Screening CCOc1ccc(NS(=O)(=O)c2ccc(C(=O)N(C)Cc3cccc(OC)c3OC)cc2)cc1 returned FUS suppressor 22.4µM*, TDP-43 yeast inh -12.6%, ERG Ets-DNA blk 3.9%, Abeta yeast res inactive, Mito fusion yeast 4.6% and aSyn yeast inh 0.1%.
`CCCn1nc(C(=O)NNC(=O)c2ccc(C)c(C)c2)c2ccccc2c1=O` gave TDP-43 yeast inh 19.2%, ERG Ets-DNA blk 1.1%, Abeta yeast res inactive and aSyn yeast inh 2.2%.
CCCCCCCCn1cc(C(C)=O)c(=O)[nH]c1=O was read as FUS suppressor inactive, TDP-43 yeast inh 12.6µM*, ERG Ets-DNA blk -6.2%, Abeta yeast res inactive, Mito fusion yeast 10.3% and aSyn yeast inh 6.0%.
`Cc1ccc(Nc2nc3ccccc3s2)cc1` gave FUS suppressor inactive, TDP-43 yeast inh 26.0%, ERG Ets-DNA blk 4.5%, Abeta yeast res inconclusive, Mito fusion yeast -2.2% and aSyn yeast inh -5.9%.
For Cc1ccc(OCC(=O)Nc2ccc3c(c2)OCCO3)cc1C the results were FUS suppressor inactive, TDP-43 yeast inh -12.9%, ERG Ets-DNA blk 15.6%, Abeta yeast res inactive, Mito fusion yeast -0.1% and aSyn yeast inh -0.3%.
